GRIN3A LBD mod: binders of NR3A ligand-binding domain, primary screen, biophysical, differential scanning fluorimetry, uHTS; Tm shift relative to glycine control, % at 25 µM; NR3A LBD differential scanning fluorimetry, Tm shift; 0% = protein alone, 100% = glycine-bound protein; Glutamate receptor ionotropic, NMDA 3A (GRIN3A) ligand-binding domain; 2.5% of 340,000 active; AID 1259313, 2017;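 active means melting temperature shift of at least 10% of the positive control shift, at one fixed dose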
TMEM16A inh: TMEM16A chloride channel inhibitors, primary screen, cell-based, HTS; AID 588511, 2011; normalized B-score (activity score, 25-100; higher = stronger inhibition) at 10 µM; 1.2% of 310,000 active; HEK293 TMEM16A/YFP iodide influx fluorescence, ionomycin;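 active means ratio plate-corrected score three or more library SD toward inhibition, starting fluorescence score within five deviations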;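 further: score derived from kinetic fluorescence span divided by baseline fluorescence per well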
Target sequence (Q8BHY3 whole entry, looked up): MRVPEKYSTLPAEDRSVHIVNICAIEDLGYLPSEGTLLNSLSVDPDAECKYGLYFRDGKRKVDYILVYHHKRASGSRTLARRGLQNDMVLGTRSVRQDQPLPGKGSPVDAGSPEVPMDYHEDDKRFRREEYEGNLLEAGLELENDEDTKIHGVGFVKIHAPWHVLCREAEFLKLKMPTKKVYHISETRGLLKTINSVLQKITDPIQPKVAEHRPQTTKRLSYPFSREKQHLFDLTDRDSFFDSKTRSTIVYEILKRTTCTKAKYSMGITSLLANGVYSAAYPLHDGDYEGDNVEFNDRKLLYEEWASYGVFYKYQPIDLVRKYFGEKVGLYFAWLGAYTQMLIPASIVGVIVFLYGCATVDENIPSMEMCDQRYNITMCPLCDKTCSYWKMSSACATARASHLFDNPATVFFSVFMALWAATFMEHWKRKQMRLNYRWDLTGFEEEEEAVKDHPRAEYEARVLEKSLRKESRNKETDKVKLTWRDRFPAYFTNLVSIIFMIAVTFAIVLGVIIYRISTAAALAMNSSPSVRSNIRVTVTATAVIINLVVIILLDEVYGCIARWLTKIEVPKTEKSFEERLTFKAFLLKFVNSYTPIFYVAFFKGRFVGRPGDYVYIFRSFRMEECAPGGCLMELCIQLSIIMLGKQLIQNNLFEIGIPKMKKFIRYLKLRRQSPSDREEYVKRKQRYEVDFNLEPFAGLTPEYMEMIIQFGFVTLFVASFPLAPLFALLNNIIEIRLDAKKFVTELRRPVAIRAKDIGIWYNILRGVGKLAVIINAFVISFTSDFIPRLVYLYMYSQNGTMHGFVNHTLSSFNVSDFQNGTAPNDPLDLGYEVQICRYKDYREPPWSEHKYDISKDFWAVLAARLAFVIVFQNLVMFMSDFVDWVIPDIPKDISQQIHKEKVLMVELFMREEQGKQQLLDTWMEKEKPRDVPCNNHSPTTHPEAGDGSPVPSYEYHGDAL
MPTP block: mitochondrial permeability transition pore inhibitors, primary screen, biochemical, isolated mouse mitochondria, absorbance | 1.4% of 360,000 active | inhibition, % at 10 µM | Ca2+ swelling absorbance, 30 min | AID 602449, 2012;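 active means inhibition of 50% or more, scaled per plate between neutral and stimulator controls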
TMEM16A act: TMEM16A chloride channel activators or potentiators, primary screen, cell-based, HTS. HEK293 TMEM16A/YFP-H148Q/I152L, iodide quench fluorescence; active compounds read low. 0.3% of 340,000 active. AID 623877, 2012. B-score at 10 µM;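 active means fluorescence-ratio B-score plate-corrected deviation score at least 3 library SD below zero, with starting fluorescence score within 5 deviations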;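 further: channel opened by trigger with iodide after compound preincubation; score built on the fluorescence ratio of max minus min over baseline; more negative score means more quench and so TMEM16A activation or potentiation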
CRFBP-R2 block: antagonists of CRF-BP/CRF-R2 complex, primary screen, cell-based, HEK293, calcium dye fluorescence, uHTS. CRF-induced calcium fluorescence. inhibition, % at 11.8 µM. 0.59% of 350,000 active;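 active means inhibition of the ligand-induced calcium signal above about 50% at the single tested concentration, limit read from the data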
CRFR2-BP ag: agonists of CRF-BP/CRF-R2 complex, primary screen, cell-based, HEK293, calcium dye fluorescence, uHTS. CRF-binding protein / CRF receptor 2 complex (human). calcium dye fluorescence (FLIPR); percent of saturating CRF peptide response. activation, % at 13.2 µM. 0.46% of 350,000 active;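 active means activation of at least 50%, plus an integration ratio under a set limit after plate pattern correction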
Of the large screens only hits and unclear results are named; the others gave an inactive call. Only some compounds are listed: those with a hit (about 5.1% of all), similar ones and a draw of the others.

COc1ccccc1-c1cc(C(F)(F)F)n2ncc(C(=O)N3CCc4ccccc4C3)c2n1	none
O=C(NCC1CCCO1)c1ccccc1-c1nc(-c2ccc(F)cc2)no1 (configuration not stated)	TMEM16A inh 100
O=C(Nc1cccc(O)c1)c1cc(-c2ccccc2Cl)on1	GRIN3A LBD mod 30
O=C(O)CCC(=O)Nc1ccc(SSc2ccc(NC(=O)CCC(=O)O)cc2)cc1	none
N#Cc1ccc(NC(=O)Nc2ccc(Oc3ccc(NC(=O)Nc4ccc(C#N)cc4)cc3)cc2)cc1	GRIN3A LBD mod 32.3
O=C(Nc1cc([N+](=O)[O-])ccc1F)C1CCN(S(=O)(=O)c2cccs2)CC1	none (no result: TMEM16A inh)
CCCN1CCN(CCCNC(=O)c2ccc3c(c2)NC(=O)c2ccccc2S3)CC1	GRIN3A LBD mod 42
O=C(CNC(=O)c1ccc(Cl)cc1)OCn1nnc2ccccc2c1=O	none (no result: TMEM16A inh)
Cc1nnc(SCC(=O)Nc2sc3c(c2C(=O)c2ccccc2)CCCC3)s1	GRIN3A LBD mod 10.4
O=C(Nc1ccc(NC(=O)c2cccs2)cn1)c1ccccc1	GRIN3A LBD mod 13.6
COC(=O)Cc1[nH]n(-c2ccccc2)c(=O)c1C=Nc1ccc(C)cc1	none
COc1ccc(OC)c(NC(=O)C23CCC(C)(C(=O)C2)C3(C)C)c1 (configuration not stated)	GRIN3A LBD mod 10.8
O=C1CSC(c2ccccc2F)N1c1cc(Cl)ccc1O (configuration not stated)	CRFBP-R2 block 53
O=C(Nc1cccc(-c2csc(Nc3ccc(Cl)cc3)n2)c1)c1ccccc1	GRIN3A LBD mod 25.4
CCOc1ccc(-n2c(=S)sc3c(=O)n(-c4ccccc4)c(SC)nc32)cc1	none
Cc1ccc(NC(=O)C2(C)CCN2CCc2ccccc2)cc1O (configuration not stated)	none (no result: GRIN3A LBD mod, TMEM16A inh, TMEM16A act, CRFBP-R2 block, CRFR2-BP ag)
O=C(CSc1nc(C(F)(F)F)cc(=O)[nH]1)N1CCC(Cc2ccccc2)CC1	GRIN3A LBD mod 13
O=C(O)c1ccccc1C(=O)Nc1nc(-c2ccc3ccccc3c2)cs1	none
COc1ccccc1NC(=O)NCCc1c[nH]c2ccccc12	none
CCc1nn(C(C)C(=O)NCCN2CCCCCC2)c(=O)c2cc3occc3n12 (configuration not stated)	none
CCOc1ccccc1NC(=O)CC1(CC(=O)N2CCOCC2)CCCC1	GRIN3A LBD mod 12.8 (no result: TMEM16A inh)
Nc1c2c(nc3ccc(Br)cc13)N(Cc1ccccc1)CC2	none
C[C@]12c3[nH]c4cc(-c5ccco5)ccc4c3CCN1C(=O)[C@@H](CC(=O)NCC13CC4CC(CC(C4)C1)C3)C[C@@H]2C(=O)N1CCOCC1	none (no result: TMEM16A inh, TMEM16A act)
COC(=O)[C@H]1C[C@@]2(O)CN(S(=O)(=O)c3ccc(C)cc3)C[C@@]2(OC(=O)Nc2cccs2)C[C@H]1C(=O)OC	none (no result: GRIN3A LBD mod, TMEM16A inh, TMEM16A act)
Cc1cccc(C(=O)Oc2ccc(/C=N/NC(=O)c3ccc(O)cc3)cc2)c1	GRIN3A LBD mod 23, CRFBP-R2 block 105
CCCN(Cc1cc2cc(C)ccc2[nH]c1=O)C(=O)c1ccccn1	none
O=C(O)c1ccc(-c2noc(-c3cccc(C(F)(F)F)c3)n2)cc1	GRIN3A LBD mod 13
Cc1[nH]n(-c2ccccc2)c(=O)c1C=Nc1ccc2[nH]c(=O)[nH]c2c1	GRIN3A LBD mod 32.7
Oc1ccc(-c2cccc(-c3ccc(O)cc3)n2)cc1	GRIN3A LBD mod 14
CCN(CC)S(=O)(=O)c1cccc(-c2nnc(SCCCC(=O)c3ccccc3)o2)c1	none
CS(=O)c1nc(-c2ccc(Br)cc2)cc(-c2ccccc2)c1C#N (configuration not stated)	TMEM16A inh 100 (no result: GRIN3A LBD mod)
COc1ccc(NC(=O)Nc2sc(=S)n(C)c2C)cc1	GRIN3A LBD mod 23.9
COc1ccc(NC(=O)c2cc3ccccc3oc2=O)cc1	none (no result: GRIN3A LBD mod, TMEM16A inh, TMEM16A act)
CCOc1cc(/C=C(\C#N)C(=O)Nc2cccc(C(=O)O)c2)ccc1OCc1ccccc1Cl	TMEM16A inh 100
O=C(COC(=O)Cn1ccc(=O)[nH]c1=O)Nc1ccc(F)cc1	none (no result: TMEM16A inh)
Oc1c(C=NCc2ccc(F)cc2)[nH]c2ccc(Br)c(Cl)c12	none (no result: GRIN3A LBD mod, MPTP block, TMEM16A act, CRFBP-R2 block, CRFR2-BP ag)
COc1cc(OC)cc(C(=O)N[C@H](C(=O)NCc2ccccc2)C(C)C)c1	none
O=C(Nc1cc(-c2ccccc2)cs1)c1ccco1	GRIN3A LBD mod 12 (no result: TMEM16A inh)
CC1CCC(N(C)C(=O)CN2C(=O)NC(c3ccccc3)(c3ccccc3)C2=O)CC1 (configuration not stated)	none (no result: GRIN3A LBD mod, TMEM16A inh, TMEM16A act)
COc1ccc(-c2ccc(C3C(C#N)=C(N)Oc4n[nH]c(C)c43)o2)cc1 (configuration not stated)	CRFR2-BP ag 171
C=CCOc1cccc(C(=O)N2CCC(CCC(=O)NC3CC3)CC2)c1	GRIN3A LBD mod 16
N#C/C(=C\c1cc([N+](=O)[O-])c(N2CCOCC2)cc1N1CCOCC1)c1nc2ccccc2[nH]1	none
Cc1cccc(C(=O)Oc2ccc(/C=N/NC(=O)c3ccccc3O)cc2)c1	GRIN3A LBD mod 19
COc1cccc(NC(=O)CN(C)C(=O)c2cc3ccccc3cc2OC)c1	TMEM16A act -34.1 (no result: TMEM16A inh)
COc1ccc([C@H]2CC(=O)C=C(c3cc(Br)ccc3OC)C2)cc1	none (no result: TMEM16A inh)
COCCNC(=O)c1cc2c(s1)-c1ccc(Cl)cc1SC2	none
Nc1nonc1C(=O)N/N=C/c1cc(Br)ccc1O	CRFR2-BP ag 56 (no result: MPTP block)
O=C(N/N=C/c1ccncc1)c1cc(-c2ccc(Br)s2)[nH]n1	GRIN3A LBD mod 17
CCN(CC)S(=O)(=O)c1cccc(-c2nnc(SCCCC(=O)c3ccc(F)cc3)o2)c1	TMEM16A act -4.6
Cc1sc2ncnc(NCC(c3ccccc3)N(C)C)c2c1C (configuration not stated)	none
O=C(CC[C@H]1O[C@@H](n2ccc(=O)[nH]c2=O)[C@H](O)[C@@H]1O)NCCN1CCOCC1	none (no result: GRIN3A LBD mod, TMEM16A inh, TMEM16A act, CRFBP-R2 block, CRFR2-BP ag)
S=C(Nc1ccc(Cl)cc1)NN1CCOCC1	none
CCOC(=O)C1CCCN1C(=O)C1(NC(C)=O)CCCC1 (configuration not stated)	none (no result: TMEM16A inh)
CN(C)C(=O)CCc1ccc2c3c([nH]c2c1)[C@]1(CCc2ccccc2)[C@@H](C(=O)N2CCCCC2)C[C@H](CC(=O)NCc2cccc(C(F)(F)F)c2)C(=O)N1CC3	GRIN3A LBD mod 15 (no result: TMEM16A inh, TMEM16A act)
Cc1[nH]n(-c2ccccc2)c(=S)c1C=Nc1ccc([N+](=O)[O-])cc1	GRIN3A LBD mod 23.0
CCOC(=O)N1CCC(NC(=O)c2cc(S(=O)(=O)NCCc3ccccc3)ccc2F)CC1	none
O=C1NN(c2ccc(Cl)cc2)C(=O)/C1=C\c1ccc(-c2cccc(C(=O)O)c2)o1	none (no result: TMEM16A inh)

Assay outcomes as filed in PubChem.
